Experimental data as given in the supplement of paper PMC10849652.
About 7,900 targets were measured; listed, in parts, are those with a hit and a random draw of the rest. About 0.6% of all pairs of compound and target were hits. Unmarked numbers belong to inactive results.

Experiments:
Test in all cases: log2 fold change, soluble protein after heating vs DMSO (PISA); higher = thermal stabilisation; K562 cells, 10 uM, 30 min; active = over 0.2 and 3.5 SD of the protein, either way, in both replicates (recomputed)
[1] = compound: COC1=CC=C(C=C1)CN2C=CC3=C2C=C(C=C3)C(=O)NO
How it was run: (§1)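 K562 cells at 2×10^6 cells/mL were treated with 10 μM compound for 30 min. Aliquots were heated for 3 min across 48°C-58°C, pooled, and extracted in PBS with 0.5% NP-40 at 4°C; soluble protein was the supernatant after 21,000xg for 90 min. Soluble protein was quantified by TMTpro 16plex LC-MS/MS with channel sums equalised, and reported as log2 fold change in thermal stability against DMSO controls, with values from duplicates.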

filanesib = compound: CON(C)C(=O)N1N=C(c2cc(F)ccc2F)S[C@@]1(CCCN)c1ccccc1 [filanesib]
How it was run: as §1

zotarolimus = compound: CO[C@H]1C[C@@H]2CC[C@@H](C)[C@@](O)(O2)C(=O)C(=O)N2CCCC[C@H]2C(=O)O[C@H]([C@H](C)C[C@@H]2CC[C@H](n3cnnn3)[C@H](OC)C2)CC(=O)[C@H](C)/C=C(\C)[C@@H](O)[C@@H](OC)C(=O)[C@H](C)C[C@H](C)/C=C/C=C/C=C/1C [zotarolimus]
How it was run: as §1

idasanutlin = compound: COc1cc(C(=O)O)ccc1NC(=O)[C@@H]1N[C@@H](CC(C)(C)C)[C@](C#N)(c2ccc(Cl)cc2F)[C@H]1c1cccc(Cl)c1F [idasanutlin]
How it was run: as §1

alisertib = compound: COc1cc(Nc2ncc3c(n2)-c2ccc(Cl)cc2C(c2c(F)cccc2OC)=NC3)ccc1C(=O)O [alisertib]
How it was run: as §1

[2] = compound: COc1cc2nc(-c3cc(F)ccc3O)nc(N[C@@H]3CNC[C@H]3C(C)(C)O)c2cc1OC
How it was run: as §1

gefitinib = compound: COc1cc2ncnc(Nc3ccc(F)c(Cl)c3)c2cc1OCCCN1CCOCC1 [gefitinib]
How it was run: as §1

[3] = compound: COc1cccc2cc(-c3nc([C@H]4CC[C@H](C(=O)O)CC4)n4ncnc(N)c34)[nH]c12
How it was run: as §1

lapatinib = compound: CS(=O)(=O)CCNCc1ccc(-c2ccc3ncnc(Nc4ccc(OCc5cccc(F)c5)c(Cl)c4)c3c2)o1 [lapatinib]
How it was run: as §1

pictilisib = compound: CS(=O)(=O)N1CCN(Cc2cc3nc(-c4cccc5[nH]ncc45)nc(N4CCOCC4)c3s2)CC1 [pictilisib]
How it was run: as §1

Sequence of UniProt Q13469 (Q13469 whole entry, looked up): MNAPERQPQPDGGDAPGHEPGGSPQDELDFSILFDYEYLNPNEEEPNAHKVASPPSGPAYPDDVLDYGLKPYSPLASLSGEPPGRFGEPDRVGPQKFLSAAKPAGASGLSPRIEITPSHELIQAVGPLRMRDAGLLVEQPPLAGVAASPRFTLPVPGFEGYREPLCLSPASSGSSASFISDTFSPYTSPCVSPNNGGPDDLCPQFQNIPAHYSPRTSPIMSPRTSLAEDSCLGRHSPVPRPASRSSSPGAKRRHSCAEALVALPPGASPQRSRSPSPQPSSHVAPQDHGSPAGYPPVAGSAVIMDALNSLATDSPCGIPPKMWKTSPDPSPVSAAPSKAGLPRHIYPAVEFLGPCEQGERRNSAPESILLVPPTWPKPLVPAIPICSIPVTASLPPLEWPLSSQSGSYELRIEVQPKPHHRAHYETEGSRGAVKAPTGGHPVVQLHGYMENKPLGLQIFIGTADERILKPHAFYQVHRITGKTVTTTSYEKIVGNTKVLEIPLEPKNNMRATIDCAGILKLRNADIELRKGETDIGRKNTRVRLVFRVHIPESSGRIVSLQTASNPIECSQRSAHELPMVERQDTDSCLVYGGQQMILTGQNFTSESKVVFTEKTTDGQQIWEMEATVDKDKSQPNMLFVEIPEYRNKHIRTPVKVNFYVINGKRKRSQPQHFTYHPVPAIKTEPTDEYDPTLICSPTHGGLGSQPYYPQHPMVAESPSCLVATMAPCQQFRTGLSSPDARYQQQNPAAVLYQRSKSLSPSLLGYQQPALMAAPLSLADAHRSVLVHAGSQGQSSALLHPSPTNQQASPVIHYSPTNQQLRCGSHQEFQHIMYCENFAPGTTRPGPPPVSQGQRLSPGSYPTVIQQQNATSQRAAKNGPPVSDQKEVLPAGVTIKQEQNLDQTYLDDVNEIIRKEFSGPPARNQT
Sequence of UniProt Q96T76 (Q96T76 whole entry, looked up): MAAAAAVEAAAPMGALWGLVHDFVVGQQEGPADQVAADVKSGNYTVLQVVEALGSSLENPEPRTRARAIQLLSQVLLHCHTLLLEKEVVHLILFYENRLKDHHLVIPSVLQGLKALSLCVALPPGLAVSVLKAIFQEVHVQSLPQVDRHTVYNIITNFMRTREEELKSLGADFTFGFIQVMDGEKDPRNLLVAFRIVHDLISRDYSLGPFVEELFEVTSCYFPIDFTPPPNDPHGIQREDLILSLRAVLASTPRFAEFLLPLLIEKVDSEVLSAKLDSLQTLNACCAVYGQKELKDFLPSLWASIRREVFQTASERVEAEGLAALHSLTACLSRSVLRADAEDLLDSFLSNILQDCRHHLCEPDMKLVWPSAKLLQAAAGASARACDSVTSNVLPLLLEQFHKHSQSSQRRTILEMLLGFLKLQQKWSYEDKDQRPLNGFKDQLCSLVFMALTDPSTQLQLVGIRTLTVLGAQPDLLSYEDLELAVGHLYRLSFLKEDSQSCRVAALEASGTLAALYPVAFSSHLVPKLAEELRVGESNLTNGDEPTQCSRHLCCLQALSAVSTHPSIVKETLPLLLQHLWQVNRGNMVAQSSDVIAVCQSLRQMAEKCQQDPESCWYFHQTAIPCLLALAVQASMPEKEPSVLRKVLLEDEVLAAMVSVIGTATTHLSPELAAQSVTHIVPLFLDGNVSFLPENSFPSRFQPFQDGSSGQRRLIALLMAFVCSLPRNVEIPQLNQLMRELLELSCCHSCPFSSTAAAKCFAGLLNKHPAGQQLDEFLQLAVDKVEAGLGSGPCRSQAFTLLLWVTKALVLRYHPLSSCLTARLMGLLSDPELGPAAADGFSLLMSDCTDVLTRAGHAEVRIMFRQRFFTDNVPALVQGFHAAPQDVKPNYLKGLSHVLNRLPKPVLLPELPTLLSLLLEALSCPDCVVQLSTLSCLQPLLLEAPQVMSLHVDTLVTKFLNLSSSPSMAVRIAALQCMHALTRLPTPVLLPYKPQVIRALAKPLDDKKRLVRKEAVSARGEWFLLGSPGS
Sequence of UniProt Q15738 (Q15738 whole entry, looked up): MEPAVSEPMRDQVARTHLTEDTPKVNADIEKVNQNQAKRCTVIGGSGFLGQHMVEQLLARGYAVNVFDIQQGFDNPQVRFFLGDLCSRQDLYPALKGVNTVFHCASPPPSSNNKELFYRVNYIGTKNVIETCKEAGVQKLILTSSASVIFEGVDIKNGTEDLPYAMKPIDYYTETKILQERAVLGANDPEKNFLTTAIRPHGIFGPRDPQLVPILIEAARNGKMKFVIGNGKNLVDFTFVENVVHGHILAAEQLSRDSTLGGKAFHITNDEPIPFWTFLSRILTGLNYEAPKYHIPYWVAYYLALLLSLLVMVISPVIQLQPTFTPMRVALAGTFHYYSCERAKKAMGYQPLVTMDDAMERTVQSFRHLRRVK
Sequence of UniProt P56556 (P56556 whole entry, looked up): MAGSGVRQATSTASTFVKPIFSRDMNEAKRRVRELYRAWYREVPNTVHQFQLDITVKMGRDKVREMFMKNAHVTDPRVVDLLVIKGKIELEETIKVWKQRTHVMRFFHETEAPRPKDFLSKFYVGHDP
Sequence of UniProt P55209 (P55209 whole entry, looked up): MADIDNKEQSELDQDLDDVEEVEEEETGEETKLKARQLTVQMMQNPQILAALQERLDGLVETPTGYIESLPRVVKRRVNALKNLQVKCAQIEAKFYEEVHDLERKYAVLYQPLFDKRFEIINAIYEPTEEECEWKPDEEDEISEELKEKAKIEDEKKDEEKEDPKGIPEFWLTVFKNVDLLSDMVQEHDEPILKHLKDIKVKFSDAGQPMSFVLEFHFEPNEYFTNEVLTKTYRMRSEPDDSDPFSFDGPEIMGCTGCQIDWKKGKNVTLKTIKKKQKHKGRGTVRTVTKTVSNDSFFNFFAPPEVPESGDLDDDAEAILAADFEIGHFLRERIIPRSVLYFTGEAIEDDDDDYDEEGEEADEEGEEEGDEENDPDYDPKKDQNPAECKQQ
Sequence of UniProt Q15003 (Q15003 whole entry, looked up): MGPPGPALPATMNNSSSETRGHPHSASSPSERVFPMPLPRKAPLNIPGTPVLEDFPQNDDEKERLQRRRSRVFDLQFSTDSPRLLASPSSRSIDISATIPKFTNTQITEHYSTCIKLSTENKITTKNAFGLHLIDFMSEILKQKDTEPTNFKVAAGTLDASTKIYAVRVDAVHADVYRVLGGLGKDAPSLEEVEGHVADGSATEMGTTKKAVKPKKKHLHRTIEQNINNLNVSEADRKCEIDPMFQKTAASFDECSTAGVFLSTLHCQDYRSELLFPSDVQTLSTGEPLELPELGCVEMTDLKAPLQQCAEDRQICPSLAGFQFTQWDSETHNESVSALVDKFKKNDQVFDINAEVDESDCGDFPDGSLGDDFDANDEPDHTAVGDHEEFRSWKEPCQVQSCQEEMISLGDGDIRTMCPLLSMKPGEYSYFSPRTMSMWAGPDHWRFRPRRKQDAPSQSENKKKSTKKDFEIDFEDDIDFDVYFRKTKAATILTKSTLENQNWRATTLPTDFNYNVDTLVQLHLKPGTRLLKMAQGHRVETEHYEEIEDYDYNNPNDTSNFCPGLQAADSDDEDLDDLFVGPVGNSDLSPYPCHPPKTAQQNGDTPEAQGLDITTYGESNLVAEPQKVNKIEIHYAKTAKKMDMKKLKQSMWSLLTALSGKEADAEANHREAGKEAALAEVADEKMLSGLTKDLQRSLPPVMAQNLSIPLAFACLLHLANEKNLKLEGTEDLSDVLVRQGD
Sequence of UniProt Q9UBD5 (Q9UBD5 whole entry, looked up): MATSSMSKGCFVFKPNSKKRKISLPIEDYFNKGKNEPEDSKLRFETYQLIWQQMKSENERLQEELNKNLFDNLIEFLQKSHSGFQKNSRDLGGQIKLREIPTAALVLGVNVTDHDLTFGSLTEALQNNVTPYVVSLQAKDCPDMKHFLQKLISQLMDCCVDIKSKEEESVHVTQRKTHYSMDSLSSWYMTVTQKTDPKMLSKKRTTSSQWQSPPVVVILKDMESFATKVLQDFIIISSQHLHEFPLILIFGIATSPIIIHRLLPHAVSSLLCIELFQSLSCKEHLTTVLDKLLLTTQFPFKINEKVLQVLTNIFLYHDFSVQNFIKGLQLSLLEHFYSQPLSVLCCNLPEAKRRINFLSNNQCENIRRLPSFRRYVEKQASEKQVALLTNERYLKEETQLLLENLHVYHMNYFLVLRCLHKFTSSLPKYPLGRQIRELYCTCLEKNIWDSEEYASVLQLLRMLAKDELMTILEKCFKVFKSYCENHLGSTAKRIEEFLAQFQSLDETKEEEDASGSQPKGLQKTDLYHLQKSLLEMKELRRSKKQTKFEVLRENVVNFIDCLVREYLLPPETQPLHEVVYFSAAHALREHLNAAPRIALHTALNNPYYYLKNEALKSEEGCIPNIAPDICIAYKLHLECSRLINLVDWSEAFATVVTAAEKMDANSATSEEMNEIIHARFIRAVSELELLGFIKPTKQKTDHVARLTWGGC
Sequence of UniProt Q9HBL8 (Q9HBL8 whole entry, looked up): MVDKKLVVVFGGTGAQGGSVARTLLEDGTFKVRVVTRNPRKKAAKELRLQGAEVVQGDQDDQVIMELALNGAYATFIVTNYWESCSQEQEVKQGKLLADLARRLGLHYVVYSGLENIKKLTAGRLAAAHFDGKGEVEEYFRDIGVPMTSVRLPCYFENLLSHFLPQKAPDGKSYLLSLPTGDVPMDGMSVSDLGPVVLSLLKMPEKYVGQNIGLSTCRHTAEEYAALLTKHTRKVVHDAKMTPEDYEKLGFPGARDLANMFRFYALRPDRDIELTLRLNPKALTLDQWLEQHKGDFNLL
Sequence of UniProt O75251 (O75251 whole entry, looked up): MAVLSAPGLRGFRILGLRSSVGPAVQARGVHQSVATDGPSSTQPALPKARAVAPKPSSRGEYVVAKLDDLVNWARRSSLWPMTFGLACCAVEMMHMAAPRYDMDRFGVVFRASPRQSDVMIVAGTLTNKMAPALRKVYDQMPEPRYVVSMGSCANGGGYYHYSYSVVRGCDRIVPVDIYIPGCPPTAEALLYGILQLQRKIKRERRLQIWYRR

Row | Target | log2 fold change [1] | log2 fold change (filanesib) | log2 fold change (zotarolimus) | log2 fold change (idasanutlin) | log2 fold change (alisertib) | log2 fold change [2] | log2 fold change (gefitinib) | log2 fold change [3] | log2 fold change (lapatinib) | log2 fold change (pictilisib)
1 | MRPS10 (UniProt P82664) | -0.041 | 0.045 | 0.08 | -0.088 | -0.014 | -0.017 | -0.042 | 0.012 | 0.069 | -0.112
2 | MRPS18B (UniProt Q9Y676) | 0.011 | 0.065 | 0.035 | -0.205 | 0.069 | 0.024 | 0.078 | 0.018 | -0.005 | -0.106
3 | NDUFAF6 (UniProt Q330K2) | 0.183 | -0.177 | -0.006 | 0.03 | -0.199 | -0.165 | -0.018 | 0.061 | -0.007 | 0
4 | NOL11 (UniProt Q9H8H0) | -0.029 | 0 | 0.005 | -0.046 | -0.017 | 0.067 | -0.008 | 0.056 | 0.005 | 0.025
5 | NNMT (UniProt P40261) | -0.057 | -0.163 | -0.001 | -0.076 | -0.06 | 0.216 | 0.041 | 0.017 | -0.019 | 0.06
6 | MMS19 isoform 8 (UniProt Q96T76) | -0.094 | -0.036 | 0.037 | -0.014 | -0.019 | 0.06 | 0.026 | 0.019 | -0.021 | -0.008
7 | MITD1 (UniProt Q8WV92) | 0.059 | 0.004 | -0.068 | -0.058 | 0.018 | -0.013 | -0.018 | 0.063 | 0.004 | -0.121
8 | NAP1L1 (UniProt P55209) | -0.001 | 0.08 | 0.078 | 0.053 | -0.043 | 0.078 | -0.002 | -0.041 | -0.005 | 0.107
9 | NDUFS7 (UniProt O75251) | -0.009 | -0.108 | -0.036 | -0.112 | 0.039 | -0.106 | -0.029 | 0.057 | 0.015 | 0.047
10 | NCAPH (UniProt Q15003) | -0.03 | 0.018 | 0.024 | -0.046 | 0.016 | 0.092 | 0 | -0.065 | -0.021 | 0.062
11 | NFATC2 (UniProt Q13469) | 0.015 | 0.161 | -0.084 | 0.058 | 0.147 | -0.036 | 0.031 | -0.152 | -0.001 | -0.029
12 | NDUFA6 (UniProt P56556) | 0.097 | -0.035 | 0.05 | -0.383 (active) | 0.044 | 0.048 | -0.004 | 0.068 | 0.097 | 0.087
13 | NSDHL (UniProt Q15738) | 0.006 | -0.11 | 0.04 | 0.208 | 0.033 | -0.062 | 0.021 | 0 | 0.185 | 0.023
14 | NMRAL1 (UniProt Q9HBL8) | 0.678 | -0.084 | 0.135 | -0.268 | -0.099 | 0.184 | 0.257 | 0.003 | -0.003 | 0.83
15 | ORC3 isoform 2 (UniProt Q9UBD5) | 0.071 | 0.043 | 0.064 | 0.265 | -0.058 | -0.002 | 0.006 | -0.068 | 0.031 | 0.027
